# Hits are enriched below; roughly 1.4% of the tested compounds scored in any of these assays.
# FBPA Giardia inh: Giardia lamblia aldolase inhibition. purified Giardia FBPA. A8B2U2. Potency, µM (highest dose often 59.6 µM), for the others: top-dose activity, negative = inhibition, hits mostly inhibitors. hit rate 0.71% among 290,000; further: on the % scale 0 is the no-effect control and ±100 the full control effect; nearly all actives have a fitted effect of over 55% in size
# Target sequence (A8B2U2 whole entry, looked up): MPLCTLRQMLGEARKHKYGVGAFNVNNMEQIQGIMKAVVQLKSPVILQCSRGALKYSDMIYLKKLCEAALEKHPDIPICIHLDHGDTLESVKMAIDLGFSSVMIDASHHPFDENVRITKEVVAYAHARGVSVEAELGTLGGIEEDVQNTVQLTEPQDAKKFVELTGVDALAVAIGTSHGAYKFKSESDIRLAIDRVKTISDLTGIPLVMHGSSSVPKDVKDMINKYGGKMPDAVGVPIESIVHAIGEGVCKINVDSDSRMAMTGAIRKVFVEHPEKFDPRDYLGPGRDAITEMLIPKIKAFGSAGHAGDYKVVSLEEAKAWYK
#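 Giardia FBPA (40 nM reagent) was preincubated 10 min at RT with compound (up to 57.5 uM final), then substrate plus GAPDH/TPI/NAD/arsenate coupling system with diaphorase/resazurin was added; resorufin fluorescence (525/598 nm) was read after 20 min.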
# SARS PLpro yeast: blocks SARS-CoV papain-like protease in a yeast assay. S. cerevisiae expressing SARS-CoV PLpro, growth rescue. Potency, µM (highest dose often 32.9 µM), for inactives: at the top dose activity, positive = growth rescue, actives largely listed as activators. hit rate 0.19% among 330,000; calls by dose curve; further: 0% is about no effect; nearly all actives have a fitted effect of over 55% in size
# NS1 inh: inhibitors of influenza NS1 protein function. Potency, µM (titrated, usually from 46.1 µM), for the others: at the highest dose activity, positive = more growth. hit rate 0.4% among 270,000; calls by dose curve; further: actives are rising curves; nearly all actives have a fitted effect of over 50% in size
#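 Compounds were scored for reversing the slow growth caused by influenza A NS1 in S. cerevisiae, measured by optical density at 600 nm. Assay medium contained 2% galactose at pH 6.0; NS1-free yeast of the same strain were the positive control.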
# AmpC inh no detg: blocks E. coli AmpC beta-lactamase in detergent-free assay; hit rate 0.52% among 330,000; P00811; AID 485341; AmpC nitrocefin hydrolysis, absorbance 480 nm, 0.0001% Triton; Potency, µM (doses to about 57.1 µM), for inactives: at the highest dose activity change, negative = inhibition, hits mostly inhibitors;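 further: plate controls were no compound for no effect and no enzyme for full effect; nearly all actives have a fitted effect of over 20% in size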
#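 AmpC (5.3 nM in the dispensed reagent) in 20 mM phosphate pH 7.0 with 0.01% (detergent screen) or 0.0001% Triton X-100 was preincubated with compounds for 15 min at room temperature. Nitrocefin was then added from an 800 uM solution, and hydrolysis was followed at 480 nm.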
# AmpC detergent: inhibitors of E. coli AmpC beta-lactamase with detergent | AID 485294 | hit rate 0.041% among 370,000 | AmpC hydrolysis of nitrocefin, absorbance 480 nm, 0.01% Triton | Potency, µM (top dose mostly 114 µM), for the others: top-dose activity change, negative = inhibition, most hits filed as inhibitors;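 further: 0% = no-compound wells and -100% = no-enzyme wells; nearly all actives have a fitted effect of over 25% in size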
#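 AmpC (5.3 nM in the dispensed reagent) in 20 mM phosphate pH 7.0 with 0.01% (detergent screen) or 0.0001% Triton X-100 was preincubated with compounds for 15 min at room temperature. Nitrocefin was then added from an 800 uM solution, and hydrolysis was followed at 480 nm.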
# Starred values were filed as active, the others as inactive; ? = inconclusive; . = no result shown; ! = not confirmed by another sample. Unless noted, the call rests on the fitted dose curve; in most records, active means well fitted curve in the direction sought with a large enough effect; inconclusive means small, poorly fitted or top-dose-only effect, or another doubt; inactive means no such curve, though single readings can be large; an effect the other way counts as inactive or inconclusive. Potency means the concentration at half of the fitted maximal effect.
SMILES,FBPA Giardia inh,SARS PLpro yeast,NS1 inh,AmpC inh no detg,AmpC detergent
CC12CCC3C(CC=C4CC(O)CCC43C)C1C/C(=C\N1CCCC1)C2=O (stereo not given),1%,-1%,-31%,-12%,-8%
O=C1CC(N2CC=C(c3ccccc3)CC2)C(=O)N1c1ccc(F)cc1 (stereo not given),?,-35%,-41%,45µM*,?
CCc1ccccc1NC(=O)CNC(=O)CCc1nc2sc3c(c2c(=O)[nH]1)CCCC3,.,1%,.,32µM*,?
N[C@@H](Cc1cc(I)c(Oc2ccc(O)c(I)c2)c(I)c1)C(=O)O,0%,1%,27%,3.2µM*!,?
CCCOc1ccc(N)cc1N,0.4µM*,-14%,-4%,-4%,?
COC(=O)c1cn(CC(=O)NCc2ccco2)c2ccccc12,0%,0%,8%,?,-9%
O=C(Nc1ccc(-c2cn3ccccc3n2)cc1)c1cccs1,-6%,-3%,.,28µM*,-7%
COc1ccc2nc(SCC(C)=O)c(C#N)cc2c1,-11%,9%,2%,-12%,7%
Nc1c2c(nc3sc4c(c13)CCCC4)CCCCC2,1%,-2%,-6%,4µM*,-1%
C=CCn1c(N/N=C/c2ccc(O)cc2)nc2ccccc2c1=O,-12%,-2%,.,-42%,4%
CCOC(=O)/C(=N/Nc1ccccc1)N1CCCc2ccccc21,-27%,?,17%,25µM*,18%
CCc1ccccc1NC(=O)CN1CCN(C(=O)CNC(=O)c2ccccc2F)CC1,.,4%,.,-5%,3%
Cc1ccc(NC(=S)/N=C(\N)Nc2nc(C)c3cc(C)ccc3n2)c(C)c1,12%,?,16%,-29%,-5%
COc1ccc(Cl)cc1NC(=O)NCc1noc2ccccc12,.,.,.,.,-6%
CCCCCCn1c(SCCCC)nc2c1c(=O)[nH]c(=O)n2C,-1%,-2%,5%,-9%,0%
CCOC(=O)c1cnc2nc(Cc3ccccc3)[nH]n2c1=O,4%,-3%,0%,-18%,-7%
CC[C@@H](C)C(C(=O)N1CCN(C(=O)OC(C)(C)C)CC1)n1cc(-c2cn([C@@H](C)C(=O)N3CCN(C(=O)OC(C)(C)C)CC3)nn2)nn1 (stereo not given in full),5%,-1%,-4%,159%,-5%
CC(=O)C1=C(C)OC(N)=C(C#N)C1c1cc2cc(C)c(C)cc2nc1Cl (stereo not given),8%,8%,-7%,0.32µM*,1%
O=[N+]([O-])c1cccc(NC(=S)N2CCN(S(=O)(=O)c3ccccc3)CC2)c1,.,6%,-3%,22µM*,5%
COc1cc(NS(=O)(=O)c2ccc(NC(=S)NC(=O)C3CCCC3)cc2)nc(OC)n1,20%,-6%,13%,16µM*,-1%
O=C1NC(=S)S/C1=C\C=C\c1ccc([N+](=O)[O-])o1,-20%,-22%,-105%,11µM*,-8%
C[C@]12CC[C@@H]3c4ccc(O)c(O)c4CC[C@H]3[C@@H]1CC[C@@H]2O,13µM*,0%,29%,200%,-11%
Cc1ccccc1C(=O)Nc1c(C(=O)Nc2cccc(F)c2)oc2ccccc12,.,.,.,.,2%
O=C(N/N=C/c1ccccn1)c1cccc(NC(=O)c2ccccc2Cl)c1,5%,1%,0%,18µM*,1%
Cc1cccc(/C=C/C(=O)c2cc(Br)ccc(=O)c2O)c1,?,16%,-119%,32µM*,-8%
SMILES,FBPA Giardia inh,SARS PLpro yeast,NS1 inh,AmpC inh no detg,AmpC detergent
COc1ccc(C(=O)C(C)[n+]2ccc(C)c3ccccc32)cc1[N+](=O)[O-] (stereo not given),-8%,-1%,3%,-5%,-11%
COCCn1c(=O)[nH]c2cc(C(=O)NCCc3ccc(S(N)(=O)=O)cc3)ccc2c1=O,4%,4%,.,-12%,-2%
CCOc1ccc(N2C(=O)CC(Sc3nc(CC(C)C)ccc3C#N)C2=O)cc1 (stereo not given),-11%,-1%,5%,-26%,3%
CCC1CCCCN1C(=O)CSc1nnc(-c2cccc(Cl)c2)o1 (stereo not given),3%,-5%,-34%,5µM*,?
Cn1c(NC(=S)Nc2ccccc2)nc2ccccc21,-2%,8.9µM*,7%,-25%,-2%
O=C1CC(c2ccccc2)Cc2[nH]c(=O)c(C(=O)Nc3cccc(Cl)c3)cc21 (stereo not given),.,.,.,.,-1%

# Assay outcomes as filed in PubChem.
